Reference: the supplement of paper PMC10077471
Over roughly 1,900 compounds, “excess over highest single agent (ExcessHSA) synergy score, 6x6 matrix” has its median near -83; the lowest 2% begin near -370. The full list was thinned out, with the lowest values kept by preference.

Each compound was assayed on NCI-H446 (assay: excess over highest single agent (ExcessHSA) synergy score, 6x6 matrix; higher = less synergy (more negative = stronger synergy)). Conditions: 72 h; CellTiter-Glo viability.

SMILES | excess over highest single agent
CC1=C(C(=O)Nc2cc3cn[nH]c3cc2F)C(c2ccc(Cl)cc2F)N=C(c2ccnc(Cl)c2)N1 (stereo not drawn) + Cc1sc2c(c1C)C(c1ccc(Cl)cc1)=N[C@@H](CC(=O)OC(C)(C)C)c1nnc(C)n1-2 [NCGC00250412-19] | -142
N#Cc1cc(NC(=O)Nc2nnc(-c3ccncc3)s2)ccc1-c1cn[nH]c1 + Cc1sc2c(c1C)C(c1ccc(Cl)cc1)=N[C@@H](CC(=O)OC(C)(C)C)c1nnc(C)n1-2 [NCGC00250412-19] | 313
Cn1c(=O)c(-c2c(Cl)cccc2Cl)cc2cnc(Nc3cccc(C(=O)O)c3)nc21 + Cc1sc2c(c1C)C(c1ccc(Cl)cc1)=N[C@@H](CC(=O)OC(C)(C)C)c1nnc(C)n1-2 [NCGC00250412-19] | -131
CC(C)n1cnc2c(NCCCCCCNC(=O)OC(C)(C)C)nc(NCCO)nc21 + Cc1sc2c(c1C)C(c1ccc(Cl)cc1)=N[C@@H](CC(=O)OC(C)(C)C)c1nnc(C)n1-2 [NCGC00250412-19] | -65.3
CO[C@H]1C[C@@H]2CC[C@@H](C)[C@@](O)(O2)C(=O)C(=O)N2CCCC[C@H]2C(=O)O[C@H]([C@H](C)C[C@@H]2CC[C@@H](OC(=O)C(C)(CO)CO)[C@H](OC)C2)CC(=O)[C@H](C)/C=C(\C)[C@@H](O)[C@@H](OC)C(=O)[C@H](C)C[C@H](C)/C=C/C=C/C=C/1C + Cc1sc2c(c1C)C(c1ccc(Cl)cc1)=N[C@@H](CC(=O)OC(C)(C)C)c1nnc(C)n1-2 [NCGC00250412-19] | -419
CN1CCN(c2ncc(-c3cc(Cl)cc(Cl)c3Cl)c(N)n2)CC1 + Cc1sc2c(c1C)C(c1ccc(Cl)cc1)=N[C@@H](CC(=O)OC(C)(C)C)c1nnc(C)n1-2 [NCGC00250412-19] | -219
O=C(O)CCNc1cc(N2CCc3ccccc3CC2)nc(-c2ccccn2)n1 + Cc1sc2c(c1C)C(c1ccc(Cl)cc1)=N[C@@H](CC(=O)OC(C)(C)C)c1nnc(C)n1-2 [NCGC00250412-19] | -73
CNC(=O)c1ccc(N2C(=S)N(c3cnc(C#N)c(C(F)(F)F)c3)C(=O)C23CCC3)cc1F + Cc1sc2c(c1C)C(c1ccc(Cl)cc1)=N[C@@H](CC(=O)OC(C)(C)C)c1nnc(C)n1-2 [NCGC00250412-19] | -9.84
CN(C)Cc1c(C(=O)NCCOc2ccc(C(=O)NO)cc2)oc2ccccc12 + Cc1sc2c(c1C)C(c1ccc(Cl)cc1)=N[C@@H](CC(=O)OC(C)(C)C)c1nnc(C)n1-2 [NCGC00250412-19] | -152
O=C(O)c1ccc2cc(-c3ccc(O)c(C45CC6CC(CC(C6)C4)C5)c3)ccc2c1 + Cc1sc2c(c1C)C(c1ccc(Cl)cc1)=N[C@@H](CC(=O)OC(C)(C)C)c1nnc(C)n1-2 [NCGC00250412-19] | -225
CO[C@H]1C[C@@H]2CC[C@@H](C)[C@@](O)(O2)C(=O)C(=O)N2CCCC[C@H]2C(=O)O[C@H]([C@H](C)C[C@@H]2CC[C@@H](O)[C@H](OC)C2)CC(=O)[C@H](C)/C=C(\C)[C@@H](O)[C@@H](OC)C(=O)[C@H](C)C[C@H](C)/C=C/C=C/C=C/1C + Cc1sc2c(c1C)C(c1ccc(Cl)cc1)=N[C@@H](CC(=O)OC(C)(C)C)c1nnc(C)n1-2 [NCGC00250412-19] | -737
Cc1ccc2nc(NC(=O)CSc3nc4c(c(=O)n3-c3ccccc3)SCC4)sc2c1 + Cc1sc2c(c1C)C(c1ccc(Cl)cc1)=N[C@@H](CC(=O)OC(C)(C)C)c1nnc(C)n1-2 [NCGC00250412-19] | 84.8
C=CC[C@@H]1/C=C(\C)C[C@H](C)C[C@H](OC)[C@H]2O[C@@](O)(C(=O)C(=O)N3CCCC[C@H]3C(=O)O[C@H](/C(C)=C/[C@@H]3CC[C@@H](O)[C@H](OC)C3)[C@H](C)[C@@H](O)CC1=O)[C@H](C)C[C@@H]2OC + Cc1sc2c(c1C)C(c1ccc(Cl)cc1)=N[C@@H](CC(=O)OC(C)(C)C)c1nnc(C)n1-2 [NCGC00250412-19] | -143
CO[C@H]1C[C@@H]2CC[C@@H](C)[C@@](O)(O2)C(=O)C(=O)N2CCCC[C@H]2C(=O)O[C@H]([C@H](C)C[C@@H]2CC[C@@H](OCCO)[C@H](OC)C2)CC(=O)[C@H](C)/C=C(\C)[C@@H](O)[C@@H](OC)C(=O)[C@H](C)C[C@H](C)/C=C/C=C/C=C/1C + Cc1sc2c(c1C)C(c1ccc(Cl)cc1)=N[C@@H](CC(=O)OC(C)(C)C)c1nnc(C)n1-2 [NCGC00250412-19] | -598
Cc1cc(=O)c2c(O)c3c(O)cc(=O)c4c3c3c(cc(O)c1c23)C(C)(C)C=4O + Cc1sc2c(c1C)C(c1ccc(Cl)cc1)=N[C@@H](CC(=O)OC(C)(C)C)c1nnc(C)n1-2 [NCGC00250412-19] | -128
CNC(=O)c1ccc(N2C(=S)N(c3ccc(C#N)c(C(F)(F)F)c3)C(=O)C23CCC3)cc1F + Cc1sc2c(c1C)C(c1ccc(Cl)cc1)=N[C@@H](CC(=O)OC(C)(C)C)c1nnc(C)n1-2 [NCGC00250412-19] | -51.1
O=C1CSC(=O)N1C(CCc1ccncc1)COc1ccc(-c2cccc([N+](=O)[O-])c2)cc1 (stereo not drawn) + Cc1sc2c(c1C)C(c1ccc(Cl)cc1)=N[C@@H](CC(=O)OC(C)(C)C)c1nnc(C)n1-2 [NCGC00250412-19] | -96.7
Cc1cc(OCCCc2c(C(=O)O)n(Cc3cccnc3)c3c(-c4c(COc5ccc(N6CCN([S+](C)(=O)[O-])CC6)cc5)nn(C)c4C)cccc23)cc(C)c1Cl + Cc1sc2c(c1C)C(c1ccc(Cl)cc1)=N[C@@H](CC(=O)OC(C)(C)C)c1nnc(C)n1-2 [NCGC00250412-19] | -31.2
Oc1ccc([C@@H]2Oc3ccc(O)cc3[C@@H]3CCC[C@@H]32)cc1 + Cc1sc2c(c1C)C(c1ccc(Cl)cc1)=N[C@@H](CC(=O)OC(C)(C)C)c1nnc(C)n1-2 [NCGC00250412-19] | -48.9
COc1ccc2c(c1)CC[C@H](CN(C)CC(=O)O)[C@@H]2c1ccccc1 + Cc1sc2c(c1C)C(c1ccc(Cl)cc1)=N[C@@H](CC(=O)OC(C)(C)C)c1nnc(C)n1-2 [NCGC00250412-19] | -220
CC[C@@H]1/C=C(\C)C[C@H](C)C[C@H](OC)[C@H]2O[C@@](O)(C(=O)C(=O)N3CCCC[C@H]3C(=O)O[C@H](/C(C)=C/[C@@H]3CC[C@H](Cl)[C@H](OC)C3)[C@H](C)[C@@H](O)CC1=O)[C@H](C)C[C@@H]2OC + Cc1sc2c(c1C)C(c1ccc(Cl)cc1)=N[C@@H](CC(=O)OC(C)(C)C)c1nnc(C)n1-2 [NCGC00250412-19] | -132
O=C(OCC#CCSc1nnc(-c2cccc3ccccc23)o1)c1cc2ccccc2s1 + Cc1sc2c(c1C)C(c1ccc(Cl)cc1)=N[C@@H](CC(=O)OC(C)(C)C)c1nnc(C)n1-2 [NCGC00250412-19] | -169
CCOC(=O)N1CCN([N+]([O-])=NOc2ccc([N+](=O)[O-])cc2[N+](=O)[O-])CC1 + Cc1sc2c(c1C)C(c1ccc(Cl)cc1)=N[C@@H](CC(=O)OC(C)(C)C)c1nnc(C)n1-2 [NCGC00250412-19] | -84.4
O=C(c1ccc(Nc2nccc(-c3cc4ccccc4s3)n2)cc1)N1CCC(N2CCCC2)CC1 + Cc1sc2c(c1C)C(c1ccc(Cl)cc1)=N[C@@H](CC(=O)OC(C)(C)C)c1nnc(C)n1-2 [NCGC00250412-19] | -181
CS[C@H]1SC[C@H]2C(=O)N(C)[C@@H](C(C)C)C(=O)OC[C@@H](NC(=O)c3cnc4ccccc4n3)C(=O)N[C@@H](C)C(=O)N(C)[C@@H]1C(=O)N(C)[C@@H](C(C)C)C(=O)OC[C@@H](NC(=O)c1cnc3ccccc3n1)C(=O)N[C@@H](C)C(=O)N2C + Cc1sc2c(c1C)C(c1ccc(Cl)cc1)=N[C@@H](CC(=O)OC(C)(C)C)c1nnc(C)n1-2 [NCGC00250412-19] | 15.3
CO[C@H]1C[C@@H]2CC[C@@H](C)[C@@](O)(O2)C(=O)C(=O)N2CCCC[C@H]2C(=O)O[C@H]([C@H](C)C[C@@H]2CC[C@@H](OP(C)(C)=O)[C@H](OC)C2)CC(=O)[C@H](C)/C=C(\C)[C@@H](O)[C@@H](OC)C(=O)[C@H](C)C[C@H](C)/C=C/C=C/C=C/1C + Cc1sc2c(c1C)C(c1ccc(Cl)cc1)=N[C@@H](CC(=O)OC(C)(C)C)c1nnc(C)n1-2 [NCGC00250412-19] | -543
CN(C)CCOc1cc(-c2cn[nH]c2)ccc1NC(=O)C1COc2ccccc2O1 (stereo not drawn) + Cc1sc2c(c1C)C(c1ccc(Cl)cc1)=N[C@@H](CC(=O)OC(C)(C)C)c1nnc(C)n1-2 [NCGC00250412-19] | -160
CC(C)(C)OC(=O)CN(Cc1ccc(Cl)cc1)Cc1ccc([N+](=O)[O-])s1 + Cc1sc2c(c1C)C(c1ccc(Cl)cc1)=N[C@@H](CC(=O)OC(C)(C)C)c1nnc(C)n1-2 [NCGC00250412-19] | 27
